Where “and” joins values, the source holds several entries; their conditions need not be identical. Identical values can stand only once. The source holds several records for some structures; these can differ, active in one and inactive in another. Calls of active or inactive are those of the source. Calls come from the whole dose curve.
Assay: qHTS drug screen for cell cycle checkpoint inhibitors in PARPi-resistant BRCA-mutant ovarian cancer cell lines. (AID 1963452)
Conditions: PEO1/OlaR viability, CellTiter-Glo luminescence, 96 h; for Z-AUC: stronger effect = lower value
From the text: Women's Malignancies Branch, Center for Cancer Research (CCR),
National Cancer Institute (NCI), National Institutes of Health (NIH), Bethesda, MD
Poly (ADP-ribose) polymerase inhibitors (PARPis) have changed the treatment paradigm in breast cancer gene (BRCA) - mutant high-grade serous ovarian carcinoma (HGSC). However, most patients eventually develop resistance to PARPis, highlighting an unmet need for improved therapeutic strategies. Using high-throughput drug screens, we identified ataxia telangiectasia and rad3-related protein/checkpoint kinase 1 (CHK1) pathway inhibitors as cytotoxic and further validated the activity of the CHK1 inhibitor (CHK1i) prexasertib in PARPi-sensitive and -resistant BRCA-mutant HGSC cells and xenograft mouse models. CHK1i monotherapy induced DNA damage, apoptosis, and tumor size reduction. We then conducted a phase 2 study (NCT02203513) of prexasertib in patients with BRCA-mutant HGSC. The treatment was well tolerated but yielded an objective response rate of 6% (1 of 17; one partial response) in patients with previous PARPi treatment. […] BRCA reversion mutation in previously PARPi-treated BRCA-mutant patients was not associated with resistance to CHK1i.
Among others, 1082 oncology drugs, both approved and investigational, were prioritized based on their status in clinical trial development. […] Drugs with average Z-AUC values less than -1.0 in all three cell lines were classified as "hits" resulting in 151 oncology drug hits. The screen also confirmed cross-resistance between olaparib and other PARPis (rucaparib, niraparib, and talazoparib) in PARPi-resistant PEO1/OlaR and PEO4.
[1] G. L. Lin, K. M. Wilson, M. Ceribelli, B. Z. Stanton, P. J. Woo, S. Kreimer, E. Y. Qin, X. Zhang, J. Lennon, S. Nagaraja, P. J. Morris, M. Quezada, S. M. Gillespie, D. Y. Duveau, A. M. Michalowski, P. Shinn, R. Guha, M. Ferrer, C. Klumpp-Thomas, S. Michael, C. McKnight, P. Minhas, Z. Itkin, E. H. Raabe, L. Chen, R. Ghanem, A. C. Geraghty, L. Ni, K. I. Andreasson, N. A. Vitanza, K. E.Warren, C. J. Thomas, M. Monje, Therapeutic strategies for diffuse midline glioma from high-throughput combination drug screening. Sci. Transl. Med. 11, (2019).
[2] T. M. Yamamoto, A. McMellen, Z. L. Watson, J. Aguilera, R. Ferguson, E. Nurmemmedov, T. Thakar, G. L. Moldovan, H. Kim, D. M. Cittelly, A. M. Joglar, E. P. Brennecke, H. Wilson, K. Behbakht, M. J. Sikora, B. G. Bitler, Activation of Wnt signaling promotes olaparib resistant ovarian cancer. Mol. Carcinog. 58, 1770 - 1782 (2019).
PROTOCOL TABLE (as described by Inglese J, Shamu CE and Guy RK. 2007)
SEQUENCE No. (e.g., 1, 2, 3, etc.); […] (e.g., Cells, Incubation, Reagent, etc.); VALUE; DESCRIPTION.
1; Compounds; 20nL; 1536-well white tissue culture-treated plates.
2; Cells; 5 uL; PEO1, PEO4, and PEO1/OlaR cells at 600 cells per well.
3; Incubation; 96 hr; 37C, 95% humidity, 5% CO2.
4; Reagent; 3 uL; CellTiter-Glo (Promega).
5; Incubation; 15 min; room temperature.
6; Detection; Luminescence, PHERAstar (BMG Labtech) plate reader.
NOTES (numbers refer to Sequence numbers above)
1. MIPE 5.0 compounds were acoustically dispensed by Echo Acoustic Liquid Handler (Beckman Coulter Life Sciences). Each compound was plated at an 11-point concentration range with 1:3 dilution. Bortezomib, a proteasome inhibitor (final concentration, 20 uM), was used as a positive.
2. PEO1, PEO4, and PEO1/OlaR were trypsinized and dispensed in 5 uLof growth medium using a Multidrop Combi dispenser at a density of 600 cells per well to allow compounds to be present during the exponential growth phase.
3. Plates were incubated for 96 hours at standard incubator conditions and covered by a stainless steel gasketed lid to prevent evaporation.
4. Three microliters of CellTiter-Glo (Promega) were added to each well.
5. Plates were incubated at room temperature for 15 min with a stainless-steel lid in place.
6. Luminescence readings were taken using PHERAstar (BMG Labtech). […]

[1] = measured here: PEO1 parental Z-AUC
Potency is the fitted concentration of half-maximal effect.

SMILES | Potency | Z-AUC | Z-AUC [1] | Z-AUC (measured here: PEO4 Z-AUC)
CN[C@H]1CN(c2ccc3c(=O)c(C(=O)O)cn(-c4nccs4)c3n2)C[C@@H]1OC | 1.59 µM (active) | -0.941 (inactive) | -1.7 and -1.57 | -1.25 and -1.14
NC(=O)c1ccc2nc(-c3ccc(C4(N)CCC4)cc3)c(-c3ccccc3)n2n1 |  | -0.331 (inactive) | -0.179 | 0.0521
C=C1[C@H](OC(=O)/C=C(\C)CC)C[C@@H](C(C)C)[C@@H]2[C@H]([C@@H](C)OC(C)=O)C(=O)C[C@@H]12 |  | 1.28 (inactive) | 0.917 | 1.09
CC[C@@H]1[C@H](F)C(=O)N[C@@H]1COc1nccc2cc(C(N)=O)c(OC)cc12 |  | -0.948 (inactive) | -0.251 | 0.0982
CNC(=O)CCc1cc(-c2ccc(-c3ccc(C(F)(F)F)cc3)cc2)n(-c2ccc(N3CCNCC3)cc2)n1 |  | 1.07 (inactive) | -0.284 | 0.197
Nc1ccc(F)cc1NC(=O)c1ccc(CNC(=O)/C=C/c2cccnc2)cc1 |  | -1.13 (inactive) | -0.9 | -0.779
Cc1ccc(C(=O)OCc2ccc([C@@H](CN)C(=O)Nc3ccc4cnccc4c3)cc2)c(C)c1 |  | -1.52 (inactive) | -0.919 | -0.26
COC(=O)N[C@H](C(=O)N1CCC[C@H]1c1ncc(-c2ccc(-c3ccc(-c4cnc([C@@H]5CCCN5C(=O)[C@@H](NC(=O)OC)C(C)C)[nH]4)cc3)cc2)[nH]1)C(C)C |  | -0.519 (inactive) | -0.789 | -0.801
N#Cc1c(N)nc(N)nc1N[C@H](c1nc2c(F)ccc(Cl)c2c(=O)n1-c1cccnc1)C1CC1 |  | -1.77 (inactive) | -0.776 | -0.121
NC(=O)C1=C(O)[C@@]2(O)C(=O)C3=C(O)c4c(O)cccc4C[C@H]3C[C@H]2CC1=O |  | -0.543 (inactive) | -1.08 | -1.12
CN[C@@H](C)C(=O)N[C@H](C(=O)N1CCC[C@H]1c1nc(C(=O)c2ccc(F)cc2)cs1)C1CCCCC1 |  | -0.196 (inactive) | -0.329 | -0.73
CO[C@H]1C[C@@H]2CC[C@@H](C)[C@@](O)(O2)C(=O)C(=O)N2CCCC[C@H]2C(=O)O[C@H]([C@H](C)C[C@@H]2CC[C@@H](OCCO)[C@H](OC)C2)CC(=O)[C@H](C)/C=C(/C)[C@@H](O)[C@@H](OC)C(=O)[C@H](C)C[C@H](C)/C=C\C=CC=C1C |  | 0.703 (inactive) | 0.778 | 0.68
O=C(O)CNC(=O)c1ncc(-c2cccc(Cl)c2)cc1O |  | -0.0287 (inactive) | 0.803 | 0.828
